Assay results from PubChem BioAssay AID1159580 (chemical genetic matrix, 2015).
“And” between values parts separate entries of the source, which are not always exact repeats. Equal entries are not always repeated. In all, about 5,500 compounds went through this assay and about 2,000 (36%) were called active. Roughly 18% stayed inconclusive and do not appear here. Cut-off read from the data, not from the text of the source: active = normalized growth mostly below about 0.91 (no sharp cut-off); inconclusive = no clear call, values can overlap the other calls; inactive = mostly above about 0.92. The list shows a part of the results.

Assay: chemical genetic growth profiling, strain panel (AID 1159580);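 note: tested at 20 µM; growth read once vehicle control cultures reached saturation at 30 °C; 1 = growth at the plate median or of vehicle wells; lower values mean less growth of the strain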
Settings: S. cerevisiae deletion strains, growth OD

Measured: normalized growth

CCCCC1C(=O)N(c2ccccc2)N(c2ccccc2)C1=O
inactive: locus YAL013W, strain DEP1, active compounds read low 0.971 and 0.998 | locus YAL021C, strain ccr4, active compounds read low 0.999 | locus YAL026C, strain drs2, active compounds read low 0.982 | locus YAL030W, strain snc1, active compounds read low 0.987 | locus YAL040C, strain CLN3, active compounds read low 0.963 | locus YBL061C, strain skt5, active compounds read low 0.997 | locus YBR009C, strain hhf1, active compounds read low 1.01 | locus YBR021W, strain FUR4, active compounds read low 1.01 | locus YBR023C, strain chs3, active compounds read low 0.998 | locus YBR171W, strain sec66, active compounds read low 0.977 | locus YBR229C, strain ROT2, active compounds read low 0.983 | locus YBR231C, strain swc5, active compounds read low 1 | locus YBR279W, strain paf1, active compounds read low 1.02 | locus YCL011C, strain gbp2, active compounds read low 1 | locus YCL016C, strain dcc1, active compounds read low 1 | locus YCL029C, strain bik1, active compounds read low 1.01 | locus YCL061C, strain MRC1 (second series), active compounds read low 0.998 | locus YCL061C, strain MRC1, active compounds read low 0.983 | locus YCL069W, strain vba3, active compounds read low 0.999 | locus YCR088W, strain abp1, active compounds read low 0.985 | locus YDL005C, strain med2, active compounds read low 1 | locus YDL035C, strain GPR1, active compounds read low 0.989 | locus YDL040C, strain nat1, active compounds read low 0.99 | locus YDL074C, strain BRE1, active compounds read low 1.02 | locus YDL101C, strain DUN1, active compounds read low 1.01 | locus YDL134C, strain PPH21, active compounds read low 0.986 | locus YDL185W, strain tfp1, active compounds read low 0.994 | locus YDL192W, strain arf1, active compounds read low 0.988 | locus YDR001C, strain nth1, active compounds read low 0.984 | locus YDR069C, strain doa4, active compounds read low 0.982 | locus YDR101C, strain arx1, active compounds read low 1.01 | locus YDR137W, strain rgp1, active compounds read low 0.915 | locus YDR150W, strain NUM1, active compounds read low 0.99 and 0.997 | locus YDR159W, strain sac3, active compounds read low 0.972 | locus YDR162C, strain NBP2, active compounds read low 0.976 | locus YDR195W, strain ref2 0.992 | locus YDR297W, strain sur2, active compounds read low 0.989 | locus YDR318W, strain mcm21, active compounds read low 1.01 | locus YDR334W, strain swr1, active compounds read low 0.994 | locus YDR335W, strain msn5, active compounds read low 0.997 | locus YDR363W, strain ESC2, active compounds read low 1.03 | locus YDR388W, active compounds read low 1 | locus YDR392W, strain spt3, active compounds read low 0.969 | locus YDR502C, strain sam2, active compounds read low 0.986 | locus YEL003W, strain gim4, active compounds read low 1 | locus YEL037C, strain rad23, active compounds read low 0.991 | locus YEL061C, strain CIN8 (second series), active compounds read low 0.983 | locus YEL061C, strain CIN8, active compounds read low 0.981 | locus YER002W, strain NOP16, active compounds read low 0.974 | locus YER015W, strain faa2, active compounds read low 0.998 | locus YER016W, strain bim1, active compounds read low 0.99 | locus YER110C, active compounds read low 0.993 | locus YER111C, strain swi4, active compounds read low 0.979 | locus YER155C, strain BEM2 (second series), active compounds read low 1.03 | locus YER155C, strain BEM2, active compounds read low 1.01 | locus YER167W, strain BCK2, active compounds read low 0.987 | locus YFR010W, strain ubp6, active compounds read low 0.991 | locus YGL078C, strain dbp3, active compounds read low 1.01 | locus YGL086W, strain mad1, active compounds read low 0.963 | locus YGL167C, strain pmr1, active compounds read low 0.977 | locus YGL173C, strain kem1, active compounds read low 0.983 | locus YGL227W, strain vid30, active compounds read low 1 | locus YGL240W, strain doc1, active compounds read low 1.01 | locus YGL248W, strain PDE1, active compounds read low 0.991 | locus YGL253W, strain hxk2, active compounds read low 0.994 | locus YGR078C, strain PAC10, active compounds read low 1.02 and 0.981 | locus YGR135W, strain pre9, active compounds read low 0.994 | locus YGR229C, strain SMI1, active compounds read low 0.983 and 1 | locus YGR252W, strain gcn5, active compounds read low 0.922 | locus YHR013C, strain ard1, active compounds read low 0.992 | locus YHR027C, strain rpn1, active compounds read low 0.99 | locus YHR030C, strain SLT2, active compounds read low 0.992 and 0.937 | locus YHR079C, strain IRE1 (second series), active compounds read low 1 | locus YHR079C, strain IRE1, active compounds read low 0.917 | locus YHR094C, strain hxt1, active compounds read low 0.991 | locus YHR129C, strain ARP1, active compounds read low 0.994 | locus YHR142W, strain chs7, active compounds read low 1.03 | locus YHR200W, strain rpn10, active compounds read low 1 | locus YIL066C, strain RNR3, active compounds read low 0.991 | locus YIL073C, strain SPO22, active compounds read low 1.01 | locus YIL125W, strain kgd1, active compounds read low 0.98 | locus YIR030C, strain dcg1, active compounds read low 0.993 | locus YJL092W, strain hpr5, active compounds read low 0.985 | locus YJL095W, strain BCK1 (second series), active compounds read low 0.996 | locus YJL095W, strain BCK1, active compounds read low 1.03 and 0.938 | locus YJL115W, strain asf1, active compounds read low 0.99 | locus YJL129C, strain trk1, active compounds read low 0.999 | locus YJL134W, strain LCB3, active compounds read low 0.977 | locus YJL154C, strain vps35, active compounds read low 0.991 | locus YJL164C, strain tpk1, active compounds read low 1.01 | locus YJL166W, strain qcr8, active compounds read low 1.01 | locus YJL168C, strain set2, active compounds read low 0.988 | locus YJL187C, strain SWE1 (second series), active compounds read low 1.01 | locus YJL187C, strain SWE1, active compounds read low 0.988 | locus YJR043C, strain POL32, active compounds read low 1.04 | locus YJR066W, strain TOR1, active compounds read low 0.915
